For 27 compounds, Potency results are on record in PubChem BioAssay (NCATS).

Inconclusive results are not listed. Where a call stands in place of a potency, no number is given. A number with no mark means an inactive call. The source made the active and inactive calls. The call rests on the fitted dose curve; in most records, active means well fitted inhibition curve with a large enough effect; inconclusive means small, poorly fitted or top-dose-only effect; inactive means no such curve, though single readings can be large or run the other way. Where a SMILES comes first, the peptide text is derived from it. [ ]: non-standard residue; d: D form. ξ: configuration not given here. ξPhe(βξ-Me) = CC(c1ccccc1)C(N)C(=O)O; GABA = NCCCC(=O)O

Assay [1] concerns Zika virus NS2B-NS3 protease (unlinked complex). Kind of assay: Primary screen GU Rhodamine qHTS for Zika virus inhibitors: Unlinked NS2B-NS3 protease assay (AID 1347159). Further: nearly all actives have a fitted effect of over 60% in size. Further: potency means the concentration at half of the fitted maximal effect. The method in brief: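 Noncovalent NS2B hydrophilic domain/NS3 protease complex (25 nM final) in 10 mM Tris-HCl pH 8.0, 0.01% Tween 20, preincubated 15 min with compounds (up to 114 microM), then 1.5 microM Rhodamine110 substrate. Fluorescence change over 15 min fitted to 4-parameter Hill.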

The test system of assay [2] is Zika virus NS2B-NS3 protease (linked construct). Kind of assay: Primary screen NINDS Rhodamine qHTS for Zika virus inhibitors (AID 1347160). Further: nearly all actives have a fitted effect of over 55% in size. In a few lines:
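Purified NS2B-NS3 protease with the NS2B hydrophilic domain joined by a flexible linker (25 nM) in 10 mM Tris-HCl pH 8.0, 0.01% Tween 20, preincubated 15 min at RT with compound; Rhodamine110 peptide substrate 1.5 µM; fluorescence change over 15 min; 4-parameter Hill fit.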

On to `CCCC(=O)O[C@@H]1[C@@H]2[C@@H](OC(C)=O)[C@]3(C)C(=O)[C@H]4[C@@H](OC(C)=O)C(C)(C)C[C@H]4[C@]3(C)C(=O)[C@@]2(OC(C)=O)C[C@@H]1C`, for which the Potency entry in assay [1] and in assay [2] was “inactive” throughout.
As to `Nc1nc2c(c(N3CCNCC3)n1)CCC1=C2[C@@H]2CCCC[C@@H]2O1`, the Potency entry in assay [1] and in assay [2] was “inactive” throughout.
Regarding `CC(=O)NCC(=O)N1C2CCC1c1cc(Nc3ncc(C(F)(F)F)c(NC4CCC4)n3)ccc12` (centres undefined), the Potency entry in assay [1] and in assay [2] was “inactive” throughout.
In the case of `O=C(CC(c1ccccc1)c1ccccc1)N1CCN(C(c2ccccc2)c2ccccc2)CC1`, the Potency result in assay [1] and in assay [2] was “inactive” in each case.
With `O=C(NCc1ccc(F)cc1)C(=O)c1c[nH]c2ccccc12`, the Potency result in assay [1] and in assay [2] was “inactive” in each case.
`O=C(OC1C=C(CO)C2C(OC3OC(CO)C(O)C(O)C3O)OC=CC12)c1ccc(O)cc1` (centres undefined): the Potency entry in assay [1] and in assay [2] was “inactive” in each case.
Consider `CC(O)/C=C/C1(O)C(C)C(O[C@@H]2O[C@H](CO)[C@@H](O)[C@H](O)[C@H]2O)C(O)CC1(C)C` (some centres undefined), for which the Potency entry in assay [1] and in assay [2] was “inactive” each time.
For the compound `CCN(CC)CCN(Cc1ccc(-c2ccc(C(F)(F)F)cc2)cc1)C(=O)Cn1c(SCc2ccc(F)cc2)nc(=O)c2c1CCC2`, the Potency entry in assay [1] and in assay [2] was “inactive” each time.
Regarding `CC#CC(=O)N1CCC[C@H]1c1nc(-c2ccc(C(=O)Nc3ccccn3)cc2)c2c(N)nccn12`, the Potency entry in assay [1] and in assay [2] was “inactive” in each case.
On to `COc1cc(OC)cc(C(=O)Nc2ccc(Cl)c(-c3nc4ccc(N(C)C)cc4[nH]3)c2)c1`, for which the Potency result in assay [1] and in assay [2] was “inactive” each time.
Turning to `COc1ccc([C@H]2CNC(=O)C2)cc1OC1CCCC1`, the Potency result in assay [1] and in assay [2] was “inactive” each time.
As for `COC(=O)c1cc(OC)cc(OC)c1C(=O)c1c(OC)cc2c(c1O)C1CCCC(C)(O2)O1` (centres undefined), the Potency result in assay [1] and in assay [2] was “inactive” each time.
Turning to `C[C@H]1C(=O)N2c3ccccc3[C@@]3(O)C[C@@H]4C(=O)N[C@](C)(c5nc6ccccc6c(=O)n54)N1[C@@H]23`, the Potency result in assay [1] and in assay [2] was “inactive” in each case.
Take `CC1NC(=O)CCCNC(=O)C(Cc2c[nH]c3ccccc23)NC(=O)C(C)NC(=O)C(C(C)C)NC(=O)C(C(C)c2ccccc2)NC(=O)C(C(C)C)NC1=O` (stereo not drawn) (cyclo([GABA]AV[ξPhe(βξ-Me)]VAW); configuration not given here): the Potency entry in assay [1] and in assay [2] was “inactive” in each case.
With `CCC(C)C(=O)OC1CC(O)C23C4OCC5(C(O)CC2C1(C)C(O)O4)C3C(=O)CC1(C)C(c2ccoc2)CC2OC215` (centres undefined), the Potency result in assay [1] and in assay [2] was “inactive” throughout.
Consider `CC(Cc1cc2c(c(C(N)=O)c1)N(CCCO)CC2)NCCOc1ccccc1OCC(F)(F)F` (centres undefined), for which the Potency entry in assay [1] and in assay [2] was “inactive” each time.
With `C/C1=C\C[C@]2(C)C(=O)C(O)=C([C@H](C)CO)[C@H]2C/C=C(\C)[C@@H](O)CC/C(C)=C/CC1`, the Potency result in assay [1] and in assay [2] was “inactive” each time.
As to `C[C@@H]1O[C@@H](O[C@H]2[C@H](O)[C@@H](O)[C@H](OC3CCC4(C)C5CCC(C)(C(CO)OC6OC(CO)C(O)C(O)C6O)CC5=CCC4C3(C)C)O[C@@H]2CO)[C@H](O)[C@H](O)[C@H]1O` (some centres undefined), the Potency entry in assay [1] and in assay [2] was “inactive” each time.
Consider `C[C@@H]1C(=O)O[C@H]2C[C@]34[C@H]5C[C@@H](C(C)(C)C)[C@]36[C@@H](OC(=O)[C@H]6O)O[C@]4(C(=O)O5)[C@]21O`, for which the Potency result in assay [1] and in assay [2] was “inactive” throughout.
`OC[C@H]1O[C@@H](OCCc2ccccc2)[C@H](O[C@@H]2OC[C@](O)(CO)[C@H]2O)[C@@H](O)[C@@H]1O`: the Potency entry in assay [1] and in assay [2] was “inactive” throughout.
Turning to `CN(C)C1CCN(C(=O)c2ccc(NC(=O)Nc3ccc(-c4nc(N5CCOCC5)nc(N5CCOCC5)n4)cc3)cc2)CC1`, the Potency entry in assay [1] and in assay [2] was “inactive” throughout.
Consider `O=[N+]([O-])c1cccc2[nH]c(CNc3nc(N4CCOCC4)nc4c3ncn4-c3ccsc3)nc12`, for which the Potency in assay [1] is 89.1 µM (active). Further, the Potency result in assay [2] is “inactive”.
As to `NC1CCCCN(c2c(F)cc3c(=O)c(C(=O)O)cn(C4CC4)c3c2Cl)C1` (centres undefined), the Potency result in assay [1] and in assay [2] was “inactive” in each case.
In the case of `C[C@@H]1CC[C@]2(C(=O)O[C@@H]3O[C@H](CO)[C@@H](O)[C@H](O)[C@H]3O)CC[C@]3(C)C(=CCC4[C@@]5(C)C[C@@H](O)[C@H](O)[C@](C)(C(=O)O)C5CC[C@]43C)[C@@H]2[C@]1(C)O` (some centres undefined), the Potency entry in assay [1] and in assay [2] was “inactive” each time.
With `O=C(NCc1ccccn1)Nc1nnc(-c2ccco2)o1`, the Potency result in assay [1] and in assay [2] was “inactive” throughout.
As to `CC(C)NCC(C(=O)N1CCN(c2ncnc3c2C(C)CC3O)CC1)c1ccc(Cl)cc1` (centres undefined), the Potency entry in assay [1] and in assay [2] was “inactive” in each case.
`CCCOC(c1cc2nccc(C(=O)O)c2[nH]1)c1ccccc1Cl` (centres undefined): the Potency result in assay [1] and in assay [2] was “inactive” each time.
